The list is not random: actives were taken first. Their share in the collection is about 3.5%.
FBW7 activator – human FBW7 E3 ligase activation, primary screen; Q969H0; AlphaScreen FBW7–phospho-cyclin E peptide binding, activator screen; normalized activity (activation), % at 26.1 µM; actives 0.13% (n = 650,000); AID 1259310; in the data active means normalized activity above about 1.9%;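 further: purified mutant Fbw7 with reduced substrate affinity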
Target sequence (Q969H0 whole entry, looked up): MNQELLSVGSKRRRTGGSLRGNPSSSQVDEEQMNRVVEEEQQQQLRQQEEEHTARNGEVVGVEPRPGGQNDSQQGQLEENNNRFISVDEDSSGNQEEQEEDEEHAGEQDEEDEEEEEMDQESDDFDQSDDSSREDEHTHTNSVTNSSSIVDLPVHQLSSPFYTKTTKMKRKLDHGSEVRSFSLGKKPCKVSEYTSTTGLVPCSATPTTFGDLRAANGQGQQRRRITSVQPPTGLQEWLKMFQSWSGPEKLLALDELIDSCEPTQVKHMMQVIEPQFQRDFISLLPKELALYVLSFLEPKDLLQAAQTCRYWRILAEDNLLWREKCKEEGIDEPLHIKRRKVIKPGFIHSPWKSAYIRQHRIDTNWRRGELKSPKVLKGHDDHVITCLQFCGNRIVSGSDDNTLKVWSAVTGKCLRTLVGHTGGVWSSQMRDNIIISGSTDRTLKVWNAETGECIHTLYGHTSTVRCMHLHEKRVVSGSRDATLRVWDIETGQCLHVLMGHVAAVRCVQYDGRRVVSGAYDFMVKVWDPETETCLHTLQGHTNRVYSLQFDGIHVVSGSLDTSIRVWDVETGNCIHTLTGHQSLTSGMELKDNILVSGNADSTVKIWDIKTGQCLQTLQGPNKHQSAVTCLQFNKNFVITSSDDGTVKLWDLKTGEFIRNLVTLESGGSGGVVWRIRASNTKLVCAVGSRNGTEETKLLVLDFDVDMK
GPR151 activ – human GPR151 activation; Q8TDV0; activation, % at 11.2 µM; actives 1% (n = 650,000); PathHunter beta-arrestin GPR151 cells, luminescence; in the data active means activation above about 4.9%
MITF primary – human MITF inhibition, primary screen | O75030 | AlphaScreen MITF homodimerization, bead proximity signal | inhibition, % at 2.6 µM | actives 0.91% (n = 650,000) | AID 1259374; in the data active means inhibition above about 50%
TEAD-YAP block – TEAD-YAP interaction inhibition | HEK-TIYL cells, TEAD-Gal4/YAP UAS-luciferase luminescence | inhibition, % at 9.12 µM | actives 1.4% (n = 640,000) | AID 1259422; in the data active means inhibition above about 32%
GPR151 confirm – human GPR151 activation, confirmation screen. shares compounds with GPR151 activ. GPR151 PathHunter beta-arrestin cells, luminescence, 90 min; % of EA-reagent control over plate median. activation, % at 11.2 µM. 6,700 tested, under 10 active;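 active means mean percent activation across replicates above the confirmation screen cutoff of 4.91%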
GPR119 counter – activates human GPR119 in a GPR151 counter-screen. shares compounds with GPR151 activ. GPR119 PathHunter beta-arrestin cells, luminescence, 90 min; 0 = compound-well median, 100 = enzyme-acceptor control. activation, % at 11.2 µM. actives 0.3% (n = 6,700). AID 1508611;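 active means mean percent activation in the counterscreen above 29.09%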;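 further: counterscreen on off-target GPR119 to flag nonselective hits from the GPR151 activator screen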
Numbers stand for hits; – = inactive; · = no result shown; ! = a repeat was not active.

SMILES	FBW7 activator	GPR151 activ	MITF primary	TEAD-YAP block	GPR151 confirm	GPR119 counter
CCOc1ccc(S(=O)(=O)Nc2ccc3oc(C)c(C(=O)OC)c3c2)cc1	–	8.9	–	62.7	–	–
CCCCC(=O)Nc1nnc(S(=O)(=O)N(C)c2cccc(C)c2)s1	–	6.7	–	–	–	–
Cc1ccc(-n2nc3c(c2NC(=O)C2(c4ccc(Cl)cc4)CCCC2)CSC3)c(C)c1	–	–	–	–	·	·
CCCN(CCC)Cc1c(C(=O)O)nnn1-c1nonc1N	–	6.0	–	–	–	–
Cc1sc2nc(C(C)C)n3c(=O)n(Cc4ccccn4)nc3c2c1C	–	12.6	–	–	–	–
COc1ccc(NC(=O)CCNc2c(N3CCCC3)c(=O)c2=O)cc1	–	6.1	–	–	–	–
O=C(NCC1CCCN(C(=O)C2CCCC2)C1)c1ccc(F)cc1 (configuration not stated)	–	7.3	–	–	–	–
O=C(Nc1ccc2c3c(cccc13)CC2)c1cc(I)ccc1Cl	–	–	–	–	·	·
CSc1cccc(CN2CCCC(CNC(=O)c3cccs3)C2)c1 (configuration not stated)	–	–	–	–	·	·
NC(CCCCNC(=O)c1ccccc1)C(=O)O (configuration not stated)	–	5.0	–	–	–	–
COc1ccc(-c2noc(CN(C)Cc3ccncc3C)n2)c(OC)c1OC	–	15	–	–	–	–
c1ccc(CN=C2NN=C(c3ccccc3)CS2)cc1	–	–	–	–	·	·
O=C(NC1CCCCC1)c1ccccc1C(F)(F)F	–	–	–	–	·	·
COc1cc(C)ccc1OCCN1CCNCC1	–	–	–	–	·	·
COC(=O)c1c(NC(=O)c2ccc3c(c2)OCO3)sc(C(=O)N2CCCCC2)c1C	–	7.5	–	–	–	–
COc1cc(Nc2nc(Nc3ccncc3)nc3c2ncn3C2CCCCC2)cc(OC)c1OC	–	6.1	–	–	–	–
CN(CCOC(=O)c1ccccc1Cl)C(C)(C)C	–	–	–	–	·	·
CCOC(=O)c1c(N)c(C#N)cn1-c1ccccc1	–	8.6	–	–	–	–
COc1cccc2cc(-c3cn4ccc(C)cc4n3)c(=O)oc12	–	–	–	–	·	·
Cc1cc(=O)oc2cc(OCc3ccc(C(=O)NNC(=O)c4ccccc4)cc3)ccc12	–	–	–	–	·	·
COc1ccccc1NC(=O)CSc1nc2ccsc2c(=O)n1Cc1ccccc1	–	6.0	–	–	–	–
CC1CCCCN1C(=O)Cn1c(=O)n(-c2ccc(F)cc2)c(=O)c2sccc21 (configuration not stated)	–	5.2	–	–	–	–
O=C1NC(=S)N/C1=C/c1ccccc1I	–	–	–	–	·	·
COc1cccc(CN2CCN(C(=O)c3cc(OC)cc(OC)c3)CC2)c1	–	–	–	–	·	·
COc1ccc(N2C(=O)NC3CC2(C)Oc2c(OC)cccc23)c(OC)c1 (configuration not stated)	–	6.7	–	–	–	–
SMILES	FBW7 activator	GPR151 activ	MITF primary	TEAD-YAP block	GPR151 confirm	GPR119 counter
O=C1CC[C@@H]2CN(Cc3ccccc3F)CC[C@@H]2N1Cc1ccc(F)cc1	–	–	–	–	·	·
COc1ccc(CCNc2ccnc(Nc3ccc(N4CCOCC4)cc3)n2)cc1	–	8.3	–	78	–	60
NNC(=O)CSc1nc2cccnc2s1	–	5.1	–	–	–	–
O=S(=O)(Nc1ccc(Br)cc1)N1CCCCCC1	–	–	–	–	·	·
O=C(Nc1ccc(Cl)c(Cl)c1)c1oc(=O)c2ccccc2c1-c1ccccc1	–	–	–	–	·	·
CC(Sc1n[nH]c(N)n1)C(=O)OC1CCCCC1 (configuration not stated)	–	10.0	–	–	–	–
Cc1cnc(Nc2ccc(-n3ccnc3)cc2)nc1NCCN(C(C)C)C(C)C	–	7.0	–	–	–	–
c1cc(Nc2nc3c(s2)CCCC3)cc(Nc2ccc(N3CCOCC3)cc2)n1	–	–	–	–	·	·
COc1ccc(-c2noc(CC(=O)Nc3cccc(C)n3)n2)cc1	–	5.5	–	–	–	–
COc1ccc(-c2nc(NCCOc3ccccc3)c3ncn(Cc4ccc(C(F)(F)F)cc4)c3n2)cc1	–	4.9	–	–	–	–
CC(=O)c1cccc(S(=O)(=O)NCC(F)(F)F)c1	–	5.5	–	–	–	–
O=C(COc1ccccc1)N/N=C/c1ccc(OC2CSC2)cc1	–	–	–	–	·	·
CCN(CC)CCOC(=O)c1ccc(OC)cc1	–	–	–	–	·	·
CCN1CCN(C(c2ccccc2)c2sc3nc(-c4ccco4)nn3c2O)CC1 (configuration not stated)	–	5.3	–	–	–	–
COc1ccccc1N1CCN(c2ncnc3c2cnn3-c2cccc(C)c2)CC1	–	–	–	–	·	·
COc1ccc(C(=O)NN2C(=O)c3ccccc3C2=O)cc1I	–	5.1	–	–	–	–
O=C(CC1S/C(=N/N=C2\CSC(=O)N2)NC1=O)Nc1ccc(Cl)cc1 (configuration not stated)	–	–	–	–	·	·
CCC(=O)Nc1sc2c(c1C(N)=O)CCCC2	–	–	–	–	·	·
CC1(C)Cc2c(sc3nc(-c4cc5ccccc5o4)n(N)c(=O)c23)CO1	–	6.4	–	–	–	–
CCCNc1ccc(C(N)=O)cc1[N+](=O)[O-]	–	–	–	–	·	·
Cc1cccc2c1NC(=O)/C2=C\C(=O)c1cccs1	–	6.6	–	–	–	–
CC1=C(C(=O)Nc2cccc(C(F)(F)F)c2)C(c2ccc(OCC(N)=O)cc2)NC(=O)N1 (configuration not stated)	–	–	–	–	·	·
COCCNc1nc(-c2ccc(OC)c(OC)c2)no1	–	8.4	–	–	–	–
COc1ccccc1-n1c(=S)sc2c(=O)n(-c3ccccc3)c(=S)[nH]c21	–	–	–	–	·	·
CCCNC(=O)CSc1nc(-c2ccco2)cc(C(F)(F)F)n1	–	–	–	–	·	·
Cc1cc(C)nc(N2CCC(NCc3ccco3)CC2)n1	–	–	–	–	·	·
Cc1ccc(CC(=O)O/N=C(\N)c2ccc(Cl)cc2)cc1	–	–	–	–	·	·
Cc1ccc(S(=O)(=O)N(C)c2ccc(C(=O)N3CCCCC3)cc2)cc1	–	–	–	–	·	·

Assay outcomes from PubChem BioAssay.
